Assay results: the supplement of paper PMC6555819

Key:
Assay in all cases: PBM binding z-score (relative to random genomic background probes); higher = stronger binding; sequences stand for … in GC…GCGATTGACAGCGTAGAATGAAGG
[1] = test system: FXR:RXRa (NR concentration 270 nM, RXRa partner concentration 90 nM)
How it was run: (§1)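 Random background probes are the reference for binding z-scores. These scores derive from regression-normalized fluorescence on custom Agilent 4×180K protein-binding microarrays incubated 1 h with ligand-free nuclear receptor dimers. Binding was detected with antibodies against each partner (one per run).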

[2] = test system: LXRa:RXRa (NR concentration 270 nM, RXRa partner concentration 90 nM)
How it was run: as §1

[3] = test system: LXRa homodimer (NR concentration 270 nM)
How it was run: as §1

[4] = test system: LXRb:RXRa (NR concentration 270 nM, RXRa partner concentration 90 nM)
How it was run: as §1

[5] = test system: LXRb homodimer (NR concentration 270 nM)
How it was run: as §1

[6] = test system: PPARa:RXRa (NR concentration 270 nM, RXRa partner concentration 90 nM)
How it was run: as §1

[7] = test system: PPARg:RXRa (NR concentration 180 nM, RXRa partner concentration 90 nM)
How it was run: as §1

[8] = test system: PPARg:RXRa 270nM:90nM, anti-RXR (NR concentration 270 nM, RXRa partner concentration 90 nM)
How it was run: as §1

[9] = test system: PPARg:RXRa 30nM:10nM, anti-RXR (NR concentration 30 nM, RXRa partner concentration 10 nM)
How it was run: as §1

[10] = test system: PPARg:RXRa 90nM:30nM, anti-RXR (NR concentration 90 nM, RXRa partner concentration 30 nM)
How it was run: as §1

Sequence	PBM binding z-score [1]	PBM binding z-score [2]	PBM binding z-score [3]	PBM binding z-score [4]	PBM binding z-score [5]	PBM binding z-score [6]	PBM binding z-score [7]	PBM binding z-score [8]	PBM binding z-score [9]	PBM binding z-score [10]
ACTAGCAGGCCAAGTTTGGGTCACTCCAACAAAG	0.154	0.00504	-0.19	0.664	-0.49	1.18	-0.0331	-0.0928	-0.803	-0.387
ATATCTAGGTTAAGGGTCATTCAGGTTGGTTCGC	5.3	5.06	3.85	4.75	2.55	6.83	11.7	10.3	10.8	12.4
ACAGACGGGTGAGTGAAGGTAACTCAGCTGGACG	0.431	-0.164	-0.31	-0.488	-0.833	0.0344	0.424	-0.249	-0.296	-0.268
CCTAGCAGCCCAGGGTCACTCAAGCATTTCGCTT	2.06	1.93	-0.213	2.17	-0.762	2.99	0.0606	0.885	-0.586	0.325
CATGCTAGGTCAATGGTCAGCTAAAGCAGCTCGC	3.18	2.65	0.2	1.38	0.174	3.04	4.43	4.63	2.27	4.38
GATACAGGGTCAGCTAGTGGCCAGAGTATGGAAA	4.54	2.31	-0.558	2.21	-0.762	4.49	3.55	3.25	0.61	1.77
TATACATGGTCAAAGGCCAGAGTACGAATGTCGA	0.397	0.672	0.238	0.37	0.623	1.64	3.14	4.34	2.32	4.31
GGAACGAGGGCAAGTTGAGAGCAGAGTTTGATGG	1	0.529	-0.352	0.383	-0.627	1.72	0.945	1.34	0.0684	0.629
CCGACTGGGGCAAGGTTACCATAACGCACAGCCA	0.287	0.668	-0.166	0.835	-1.25	2.12	2.78	3.43	1.23	2.86
CCTACTGGGGCATAAGGTTACCATAAGCCAGCCC	0.331	1.69	-0.117	0.717	-0.859	2.47	3.73	4.44	2.09	4.09
CCGACTGGGGCAGAAAGGCTACCATACCATCCGG	-0.561	-0.818	-0.431	-0.869	-1.41	-0.338	0.703	-0.0777	-0.705	-0.612
ATCTCTAGGTAACTAAGTTCAGTGAATGCCGAAC	0.51	0.962	1.22	1.02	0.792	1.32	0.573	0.892	0.181	0.816
